Test results published in PubChem BioAssay AID1233 (SRMLSC, 2008).
Results with a measured potency or affinity are listed apart. Calls of active or inactive are those of the source.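 How the source made its calls: active means a dose-response curve fit returns a half-maximal inhibitory concentration, extrapolated values included; inactive means the fit returns no such concentration.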

target: HMG-CoA reductase [Enterococcus faecalis] (UniProt Q9FD70); assay: inhibitors of E. faecalis class II HMGR, confirmation, biochemical, Enterococcus faecalis (AID 1233);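 further: 0% = full reaction carrier wells and 100% = background wells lacking mevalonate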; settings: purified E. faecalis HMGR, NADPH absorbance 340 nm kinetics; series mostly up to 100 µM; inhibition: at the top concentration

inhibition, inactive:
Cc1c(Br)c([N+](=O)[O-])nn1C(C)C(=O)Nc1ccc2c(c1)OCO2 (stereo not drawn) -2.77%
CC1CN(Cc2cnc(Cl)s2)CC(C)O1 (stereo not drawn) -4.08%
CC(=O)N1CC2(C)CN(C(C)=O)CC(C)(C1)C2 -9.15%
Cn1nc([N+](=O)[O-])nc1Sc1nnnn1-c1ccc(C(=O)O)cc1 -3.35%
CCOC(=O)c1cc2c(ccn2C)n1CC(=O)N1CCN(c2cccc(C(F)(F)F)c2)CC1 -1.25%
CCOC(=O)c1ccc(N(C(=O)c2cnccn2)C(C(=O)NC2CCCCC2)c2cn(C)nc2C)cc1 (stereo not drawn) -9.54%
CCCCCCNC(=O)C(=O)NCCc1ccc(Cl)cc1 -5.67%
COCc1c(C(=O)Nc2nc(C)cs2)oc2ccccc12 -0.65%
CC1SC(c2ccc(Cl)cc2)NC1=O (stereo not drawn) 1.13%
COCCCNC(=O)CCCC(=O)NCCCOC -2.96%
Cc1cc(SCn2nnc3ccccc3c2=O)nc2ccccc12 13%
COc1ccc(-n2c(SCC(N)=O)nc3sc4c(c3c2=O)CCN(C)C4)cc1 1.62%
CCC1(CC)C(=O)NN(c2ccccc2)C1=O -1.66%
O=C(N/N=C/c1ccc(OC(F)F)cc1OC(F)F)c1cccc(S(=O)(=O)N2CCOCC2)c1 -0.17%
Cc1cc(C(=O)NN=C2CCCCC2)c2ccccc2n1 -3%
CC(=O)NCCn1c(SCc2cc(=O)n3cc(Cl)ccc3n2)nc2ccccc2c1=O -10.6%
O=C(Nc1cccc(S(=O)(=O)N2CCCCCC2)c1)c1ccc2ccccc2n1 -2.66%
CCN(CC)c1ccc(-c2n[nH]c(=S)n2-c2ccccc2C)cc1 -8.49%
Cc1ccc2nc(-c3sc4nc(C)ccc4c3N)[nH]c2c1 -3.66%
COc1cc(C#N)ccc1OCC(=O)c1ccc2c(c1)OCCO2 -2.62%
Cc1nc(NC(=O)COC(=O)CCS(=O)(=O)c2ccccc2Cl)c(Cl)cc1Cl -2.51%
CCN1CCCC1CNCC(O)COc1ccc(C(C)(C)C)cc1C (stereo not drawn) 0.13%
COC(=O)c1sccc1-c1ccc(C(=O)Nc2cccnc2)o1 -1.88%
NC(=O)CSc1nnc(-c2ccc([N+](=O)[O-])cc2)o1 -0.33%
N#CC(=C1CCCC1)c1nc(-c2ccc(Cl)cc2)cs1 9.54%
CN(C)CCCN(Cc1ccccc1)C(=S)Nc1ccc(SC(F)F)cc1 -2.21%
CCN(CC)CCOc1nc(C)nc2c1oc1ccccc12 -5.2%
O=C(c1ccco1)N1CCCN(Cc2cn[nH]c2-c2ccc(-c3ccccc3)cc2)CC1 0.24%
CSc1ccccc1C(=O)NCc1ccccc1 -2.21%
COc1cc(NC(=O)c2cc3nc(-c4ccccc4)cc(-c4ccccc4)n3n2)cc(OC)c1OC -0.02%
COc1ccc(CN2CCNC(=O)C2CC(=O)NCCc2c[nH]c3ccccc23)c(OC)c1 (stereo not drawn) 0.02%
O=C(CSc1nnnn1-c1ccccc1)Nc1ccc(N2CCOCC2)c(Cl)c1 -8.15%
Fc1ccccc1Cn1cnc(NC(=S)NCCc2ccccc2)n1 -8.26%
CC(=O)c1cccc(NC(=O)Nc2csc3c2CCCC3)c1 -3.82%
O=C(CCS(=O)(=O)c1cccc2nonc12)Nc1cccc2c1CCCC2 -2.96%
O=C(CSCc1ccc(Cl)cc1)NCC1CCCO1 (stereo not drawn) 0.13%
CCn1c(SCC(=O)N/N=C/c2ccc(C)o2)nnc1-c1ccccc1 -0.02%
O=C(Nc1ccc(N2CCCCC2)cc1)c1ccc2c(c1)OCCO2 -4.93%
